PubChem BioAssay (EPA / NIEHS)
Records with an inconclusive call do not appear. Calls of active or inactive are those of the source. The calls were made as follows: active = hit-call score of the fitted dose curve at least 0.9, where 1 is the maximum; inconclusive = response in the unintended direction; inactive = score below 0.9.

Assay: ACEA_ER_AUC_viability: ACEA Biosciences xCELLigence Real-Time Cell Analysis on Estrogen Receptor Agonism for Viability (AID 2283782);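 also: continuous compound exposure with impedance area under curve over 80 h; hit means loss of impedance signal meaning reduced cell growth or viability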
Outline: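 T-47D; phenol red-free RPMI1640 + 10% CS-FBS; 8 conc., 1:4 serial, max 100 uM final, ≤0.5% DMSO; n = 2; continuous exposure; impedance monitored to 80 h post-dose; AUC vs DMSO.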

Structure (SMILES) | outcome | AC50
CCCCOC(=O)[C@H](C)O | inactive | 
O=C1OC(=O)c2ccc3c4c(ccc1c24)C(=O)OC3=O | inactive | 
O=C(O)CCC(F)(F)C(F)(F)C(F)(F)F | inactive | 
O=C1c2c(O)ccc(Nc3ccc(CCO)cc3)c2C(=O)c2c([N+](=O)[O-])ccc(O)c21 |  | 88.8 µM (active)
CCCC(=O)OCC(COC(=O)CCC)OC(=O)CCC | inactive | 
CCCCCCCCCCCC(=O)Cl |  | 79.8 µM (active)
CCN(CCO)S(=O)(=O)C(F)(F)C(F)(F)C(F)(F)C(F)(F)C(F)(F)C(F)(F)C(F)(F)C(F)(F)F |  | 20.2 µM (active)
O=C(Cl)C(F)(F)C(F)(F)C(F)(F)C(F)(F)C(F)(F)C(F)(F)F | inactive | 
O=c1[nH]cccc1O |  | 25.7 µM (active)
COCCC(=O)OC | inactive | 
NC(O)(C(F)(F)F)C(F)(F)F | inactive | 
COc1ccccc1C=O | inactive | 
CN(N=O)C(=O)N[C@@H]1[C@@H](O)[C@H](O)[C@@H](CO)O[C@@H]1O | inactive | 
Cc1cc(O)c(C(C)(C)C)cc1C(C)(C)C |  | 23.2 µM (active)
FC(F)(F)C(F)(F)C(F)(F)C(F)(F)C(F)(F)C(F)(F)C(F)(F)CCI | inactive | 
OCC(F)(F)C(F)(F)C(F)(F)CO | inactive | 
O=S(=O)(OCC(F)(F)F)C(F)(F)C(F)(F)C(F)(F)C(F)(F)F | inactive | 
CCN(CC)c1ccc2c(c1)Oc1cc(N(CC)CC)ccc1C21OC(=O)c2ccccc21 |  | 8.06 µM (active)
Cc1cnccn1 | inactive | 
CCc1ccc(C)nc1 | inactive | 

Structure (SMILES) | outcome | AC50
NC(=O)C(F)(F)C(F)(F)C(F)(F)C(F)F | inactive | 
C#CC(O)CCC (centres undefined) | inactive | 
CC(C)C(=O)OCc1ccccc1 | inactive | 
O=S(=O)(O)c1ccc(Cl)cc1 | inactive | 
NC(=O)C(F)(F)C(F)(F)C(F)(F)F | inactive | 
O=C(c1ccccc1)c1ccc(Cl)cc1 |  | 28.4 µM (active)
O=S(=O)(Cl)C(F)(F)C(F)(F)C(F)(F)C(F)(F)C(F)(F)C(F)(F)C(F)(F)C(F)(F)F | inactive | 
CCOC(C=C(C)CCC=C(C)C)OCC |  | 11.3 µM (active)
CN1CN(C)CN(C)C1 | inactive | 
CC1=CC2C3C=CC(C3)C2C1C (centres undefined) |  | 50 µM (active)
CCCCCCCCCCCCCCCCC | inactive | 
Brc1ccccn1 | inactive | 
Nc1cc([N+](=O)[O-])cc(Cl)c1O | inactive | 
OCCCc1cccnc1 | inactive | 
C=CC(=O)OCC(F)(F)C(F)(F)C(F)(F)C(F)(F)C(F)(F)C(F)(F)C(F)(F)C(F)F | inactive | 
FC(F)(F)C(F)(F)C(F)(F)C(F)(F)C(F)(F)C(F)(F)CC[Si](Cl)(Cl)Cl | inactive | 
Cc1cccc(C)n1 | inactive | 
C=C(C)CCCC | inactive | 
CSc1ccc(Cl)cc1 | inactive | 
